# From PubChem
# TRHR PAM – TRH receptor (human) allosteric enhancement | TRHR cells, fluo-8 calcium fluorescence, EC20 TRH enhancement | 0.66% of 360,000 active | P34981 | enhancement, % at 2 µM; in the data active = enhancement above about 30%; note: 0% is about no effect
# Target sequence (P34981 whole entry, looked up): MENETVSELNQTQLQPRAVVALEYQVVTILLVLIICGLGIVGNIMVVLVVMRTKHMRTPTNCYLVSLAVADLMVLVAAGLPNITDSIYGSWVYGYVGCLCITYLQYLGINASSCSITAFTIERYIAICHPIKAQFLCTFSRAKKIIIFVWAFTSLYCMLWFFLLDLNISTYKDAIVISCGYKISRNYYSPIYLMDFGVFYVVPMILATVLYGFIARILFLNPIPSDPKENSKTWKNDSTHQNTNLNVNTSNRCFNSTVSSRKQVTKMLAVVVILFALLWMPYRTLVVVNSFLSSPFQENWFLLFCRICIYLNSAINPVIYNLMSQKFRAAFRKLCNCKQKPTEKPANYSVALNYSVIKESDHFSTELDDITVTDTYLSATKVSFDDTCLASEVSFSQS
#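 TRHR-expressing cells loaded with fluo-8 calcium dye were read kinetically (ex 480/em 530) during compound addition, then stimulated with an EC20 of TRH (10 nM final). Enhancement of the Gq-mediated intracellular calcium response was scored.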
# TRPV1 PAM – human TRPV1 potentiation. Q8NER1. TRPV1-expressing cells, Fluo-8 calcium influx, capsaicin EC20 potentiation. potentiation, % at 8.33 µM. 0.02% of 320,000 active. AID 540277; in the data active = potentiation above about 80%; inconclusive = between about 30% and that limit; note: 0% is about no effect
#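 TRPV1-expressing cells were cultured overnight at 35.5C and loaded with Fluo-8 calcium dye for 40 to 90 min at room temperature. After a 10 s baseline, compound was added and calcium influx was read kinetically for 3 min (ex 480/em 520 nm).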
# TRPML1 ag – human mucolipin-1 channel agonism | activation, % (concentration not given with the values) | 0.12% of 410,000 active | Q9GZU1 | TRPML1-expressing cells, Ca2+ dye fluorescence, FDSS | AID 624414; in the data active = activation above about 50%; inconclusive = mostly about 30% to 49%; note: 0% is about no effect
#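 Tet-induced TRPML1-DL cells, 1,500 per well, cultured overnight, were loaded with a no-wash Ca2+ dye for 45–90 min. Calcium fluorescence was recorded on the FDSS for 110 s after compound addition, before the EC80 agonist (4 uM 54-4) was added.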
# TRPML1 blocker – blocks the human TRPML1 channel | AID 624415 | 0.02% of 390,000 active | TRPML1-inducible cells, Ca2+ dye fluorescence, FDSS; hits give low values; inhibition of EC80 agonist-evoked calcium signal | activity change, negative = inhibition, % (concentration not given with the values) | Q9GZU1; in the data active = activity change below about -50%; inconclusive = between about -30% and that limit;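 note: stimulus is agonist 54-4 at its EC80 concentration; % is set by controls: 0 for no effect and ±100 for the full control effect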
#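 Tet-induced TRPML1-DL cells loaded with Ca8 no-wash calcium dye were read kinetically on FDSS. Compound addition was followed by EC80 agonist 54-4 (4 uM final); inhibition was read over 110 s.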
# TRHR ag – TRH receptor (human) agonism; P34981; TRHR cells, calcium flux fluo-8, FDSS agonist mode; activation, % at 2 µM; 0.18% of 360,000 active; AID 493084; in the data active = activation above about 30%; note: 0% is about no effect
#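 In this calcium-flux screen, cells bearing human TRHR are dye-loaded with fluo-8, baselined for 10 cycles, then exposed to library compounds; positive kinetic calcium responses during the agonist phase mark hits, with TRH as control.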
# TRPV1 agonist – activates the human vanilloid receptor TRPV1. TRPV1-expressing cells, Fluo-8 calcium influx, agonist mode. activation, % at 8.33 µM. 0.19% of 320,000 active. AID 540275; in the data active = activation above about 80%; inconclusive = between about 30% and that limit; note: 0% is about no effect
#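 Cells expressing TRPV1 were dye-loaded with Fluo-8 and read kinetically: 10 s baseline, 3 min after compound (agonist portion), then 2 min after EC20 capsaicin (allosteric enhancer portion). Calcium-bound dye fluorescence at 480/520 nm.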
# Starred values were filed as active, the others as inactive; ? = inconclusive; . = no result shown; ! = a repeat was not active. In the library only some 0.99% were active in any assay of this set; here they are far more common.
SMILES,TRHR PAM,TRPV1 PAM,TRPML1 ag,TRPML1 blocker,TRHR ag,TRPV1 agonist
CCOC(=O)c1ccc(N2C(=O)c3n[nH]c(-c4ccco4)c3C2c2cccc(F)c2)cc1 (configuration not stated),34*,.,1,-13,7,.
N#C/C(=C/c1ccc(-c2ccccc2)o1)c1nc(-c2cccs2)cs1,0,18,?,?,68*,11
CC1CCN(CCOc2ccc(C(=O)c3ccccc3)cc2)CC1,4,81*,0,-14,0,1
Fc1ccc(CNC(=S)NCc2ccccc2)cc1,-12,-4,1,23,0,84*
Fc1ccc(CNc2nc(-c3ccco3)cc(C(F)(F)F)n2)cc1,38*,-4,0,9,0,7
Cc1c(NC(=O)/C(C#N)=C/c2ccc(-c3cc(Cl)ccc3Cl)o2)c(=O)n(-c2ccccc2)n1C,34*,27,2,14,0,-1
CC12CCC(=O)N1C(C(=O)Nc1ccccc1F)CS2 (configuration not stated),0,12,0,22,1,0
N#C/C(=C/c1ccc(N2CCCCC2)o1)C(=O)Nc1ccc2ccccc2c1,-14,9,51*,1,106*,?
CC1CCN(C(=O)/C=C/c2ccc(C(C)(C)C)cc2)CC1,-6,-11,3,-11,0,89*
CC(C)CCN1C(=O)c2cccc3c(N)ccc(c23)C1=O,.,.,89*,-12,.,.
Cc1cccc(C)c1NC(=O)N1CC=CCC1,-5,-10,0,-13,0,-4
CCNc1nc(CC)nc2c1oc1ccccc12,-1,-20,3,-10,2,88*
O=C(C[n+]1cccc(Br)c1)c1ccc(Br)cc1,.,.,0,.,.,.
O=S1(=O)c2ccccc2N(Cc2cccc(Cl)c2)c2ccccc21,10,.,2,-10,-1,.
CCOC(=O)c1ccc(CN(Cc2ccc(F)cc2)S(=O)(=O)c2cc(C(=O)Nc3ccccc3CC)ccc2F)cc1,0,.,1,-14,2,.
Cc1ccc2nc(-c3ccc(C)c(NC(=O)COc4ccc(Cl)cc4)c3)oc2c1,.,.,-1,.,.,.
COc1cc(C2NC(=O)NC(c3ccccc3)=C2C(C)=O)cc(Cl)c1OCC(=O)O (configuration not stated),33*,-36,0,-4,0,-1
O=C(N/N=C/c1ccc2c(c1)OCO2)c1ccc2c(c1)OCO2,-4,1,-1,33,0,?
CC(C)(CCO)Nc1ncnc2onc(-c3ccc(F)cc3)c12,-6,6,1,-3,-1,-7
Cc1cccc(C(=O)Nc2nnc(-c3ccc(C(C)(C)C)cc3)s2)c1,4,4,-1,10,2,-1
O=C1NC2(CCCCC2)C(=O)N1CCS(=O)(=O)Oc1ccccc1,38*,2,-1,1,0,4
Cc1cccc(NC(=O)c2ccc(OC3CSC3)cc2)c1,-4,3,2,8,0,?
Cc1nc(Nc2cccc(Cl)c2)c2oc3ccccc3c2n1,-5,14,1,5,-1,86*
Cn1c(=O)n(CC(=O)O)c(=O)c2c1nc1n2CCS1,40*!,16,0,-3,-1,2
CCN(CC)c1ccc2cc(-c3nnc(-c4cccc(Cl)c4)o3)c(=O)oc2c1,28,.,62*,-20,171*,.
SMILES,TRHR PAM,TRPV1 PAM,TRPML1 ag,TRPML1 blocker,TRHR ag,TRPV1 agonist
CCOC(=O)c1[nH]c(C)c(C(=O)c2ccc(C)cc2)c1C,-12,0,2,1,-2,90*
CCOC(=O)c1ccc(NC(=O)CCn2c(=O)c3cccn3c3ccccc32)cc1,1,.,1,?,-1,.
COc1cc(C2NC(=S)NC(c3ccccc3)=C2C(C)=O)cc(Cl)c1OCC(=O)O (configuration not stated),6,0,1,22,-1,0
CC(C)c1ccc(CNNC(=O)c2ccccc2)cc1,-3,-7,0,19,1,83*
CCOc1ccc(C(=O)Nc2cccc(-n3cnnn3)c2)cc1OCC,2,-9,0,6,0,-2
Cc1ccc(C)c(NC(=O)c2ccc3nc(CCc4ccccc4)oc3c2)c1,-3,.,-1,-21,1,.
O=C(Nc1ccc(C(F)(F)F)cc1)c1ccccc1,-4,14,-1,32,0,82*
CCn1c(=O)c2c(nc3n2CCS3)n(C)c1=O,-1,9,0,-2,0,-3
Cc1ccc(C2NC(=O)c3ccccc3N2)s1 (configuration not stated),35*,-5,2,14,1,1
CNC(=O)c1ccc(Nc2nnc(C)c3ccccc23)cc1,-3,30,0,7,0,-5
COc1ccc(NC(=O)CSc2nc(-c3ccccc3)cc(-c3cc(OC)c(OC)c(OC)c3)c2C#N)c(OC)c1,-4,.,0,20,1,.
Cc1ccc(Nc2ncnc3c2oc2ccccc23)cc1,8,-6,2,-6,-1,93*
O=C(C[N+]12CCCc3cccc(c31)CCC2)c1ccc2ccccc2c1,.,.,0,.,.,.
CCCCCC1CCNCC1,.,.,0,.,.,.
O=C(Nc1ccc(F)cc1F)c1ccc(-n2cccn2)nc1,-1,-29,-1,12,0,?
COc1ccc(-n2nc(C(=O)NCC(=O)NCC3COc4ccccc4O3)c3ccccc3c2=O)c(OC)c1 (configuration not stated),33*,12,0,35,0,0
Nc1c(C(=O)Nc2cccc(F)c2)c2ccccn2c1C(=O)c1ccccc1,0,.,1,13,-2,.
CC(C)Sc1ccc(C(=O)Nc2ccc(F)cc2F)cn1,-1,-21,2,-11,0,85*
C1=C/C(=C2/C=Cc3ccccc32)c2ccccc2N1,.,.,-1,.,.,.
Cc1cccc(C(C)n2nnc3ccccc32)c1O (configuration not stated),-1,86*,0,-6,0,12
Cc1cc(C)n(CCN(C)c2nc3nonc3nc2N2CCCCC2)n1,2,4,-1,-1,0,1
CN(C)CCNC(C(=O)Nc1cccc(S(=O)(=O)N2CCOCC2)c1)c1ccccc1 (configuration not stated),36*,3,0,10,1,0
Cc1cc(/C=C/c2ccccc2)nc2ccccc12,.,.,0,.,.,.
Nc1ccc2c3c(cccc13)C(=O)N(c1ccccc1)C2=O,1,2,94*,-3,-1,-2
